# Screening results: PubChem, several laboratories
# Hits are enriched below; roughly 5.4% of the tested compounds scored in any of these assays.
# Mdm2 MdmX PPI: inhibitors of human Mdm2/MdmX interaction; O15151+Q00987; SaOS-2 split-luciferase Mdm2/MdmX complementation, luminescence; inhibition, % at 8 µM; 330,000 tested, 3% active; AID 485346;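 active = inhibition of at least 50% at 8 µM in the primary screen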
# Target sequence (O15151 whole entry, looked up): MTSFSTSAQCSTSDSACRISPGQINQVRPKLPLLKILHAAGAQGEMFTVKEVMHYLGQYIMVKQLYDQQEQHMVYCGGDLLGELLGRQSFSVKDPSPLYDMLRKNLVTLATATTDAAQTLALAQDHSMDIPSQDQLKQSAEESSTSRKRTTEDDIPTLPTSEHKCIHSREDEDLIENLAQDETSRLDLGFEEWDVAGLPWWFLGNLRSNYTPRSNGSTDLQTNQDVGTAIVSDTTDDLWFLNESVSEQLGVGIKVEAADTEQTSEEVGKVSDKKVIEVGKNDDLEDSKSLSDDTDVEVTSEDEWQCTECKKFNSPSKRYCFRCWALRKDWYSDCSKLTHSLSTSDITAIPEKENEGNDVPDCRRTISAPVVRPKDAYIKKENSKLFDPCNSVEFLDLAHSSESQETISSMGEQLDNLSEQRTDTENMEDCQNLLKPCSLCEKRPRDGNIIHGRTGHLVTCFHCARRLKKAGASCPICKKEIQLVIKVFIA
# Target sequence (Q00987 whole entry, looked up): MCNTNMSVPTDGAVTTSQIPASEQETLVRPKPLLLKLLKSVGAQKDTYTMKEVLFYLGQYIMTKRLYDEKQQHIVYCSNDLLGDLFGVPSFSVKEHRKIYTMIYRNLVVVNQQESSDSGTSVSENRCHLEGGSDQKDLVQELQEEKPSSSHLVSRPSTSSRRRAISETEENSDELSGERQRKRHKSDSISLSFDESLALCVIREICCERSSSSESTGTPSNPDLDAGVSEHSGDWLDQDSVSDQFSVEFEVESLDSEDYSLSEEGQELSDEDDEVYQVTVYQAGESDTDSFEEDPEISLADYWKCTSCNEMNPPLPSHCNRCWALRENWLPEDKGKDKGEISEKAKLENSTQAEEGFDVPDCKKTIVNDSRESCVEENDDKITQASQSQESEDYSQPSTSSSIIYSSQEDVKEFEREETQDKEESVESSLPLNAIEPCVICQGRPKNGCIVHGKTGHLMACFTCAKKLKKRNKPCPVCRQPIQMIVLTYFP
# MPTP inh: inhibitors of mitochondrial permeability transition pore | 360,000 tested, 1.4% active | isolated mouse mitochondria, Ca2+ swelling absorbance, 30 min | inhibition, % at 10 µM;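 active = inhibition of 50% or more, scaled per plate between neutral and stimulator controls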;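 note: 0% = DMSO wells given calcium and 100% = 1 mM EGTA wells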
# SKKanGAS inh: inhibitors of SKKanGAS S. pyogenes growth in kanamycin (SK-promoter or general growth effect). BacTiter-Glo, 6 h. inhibition, % at 7.5 µM. AID 1662. 300,000 tested, 1.3% active;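 active = mean replicate score, as percent of positive control median, at least 50; inconclusive = mean below 50 but one replicate at or above 50; inactive = mean and every replicate below 50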;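 note: strain carries kanamycin resistance gene driven by streptokinase promoter and grows in 40 µg/ml kanamycin; loss of luminescence reflects streptokinase promoter inhibition or plain growth inhibition; 0% = median of DMSO wells and 100% = positive control at its reference dose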
# Beta apoptosis: blocks beta cell apoptosis; INS-1E cytokine-induced death, ATP luminescence, 48 h; percent of positive-control rescue, neutral wells zero; protection from apoptosis, % (test concentration not listed); 300,000 tested, 0.8% active;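 active = Every replicate reaches about 75%, or at least half do and their mean reaches it too, limit read from the data; inconclusive = At least half of replicates reach the limit but their mean does not; inactive = Under half of replicates reach the limit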;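 note: 0% = cytokine-treated negative control wells and 100% = positive control rescue; higher means more ATP so stronger rescue from cytokine killing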
# Calb FLC: affects C. albicans growth with fluconazole. AID 1979. C. albicans CaCi-2 (fluconazole-resistant clinical isolate) + fluconazole, Alamar Blue growth, 48 h. 300,000 tested, 0.57% active. growth inhibition, % (concentration not given with the values);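 active = growth inhibition above about 58% in most replicates, limit read from the data, passing the limit was not always enough; inconclusive = exactly half the replicates above a set limit; inactive = most replicates below a set limit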;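 note: all wells also contain fluconazole at 8 µg/ml as a sub-toxic cotreatment; 0% = median of DMSO wells and 100% = median of geldanamycin control wells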
# CSC inhib: cancer stem cell inhibition. cancer stem cell-like cells viability, luminescence. inhibition, % at 7.5 µM. 300,000 tested, 1.1% active; in the data active = inhibition above about 75%; inconclusive = no clear call, values can overlap the other calls; tested in HMLE shEcad cells
# Mdm2-MdmX conf: human Mdm2/MdmX binding inhibition, confirmed | shares compounds with Mdm2 MdmX PPI | 10,000 tested, 55% active | AID 489028 | luminescent assay | inhibition, % at 8 µM; in the data active = inhibition above about 40%
# Full FLuc ctr: counter-screen for Mdm2/MdmX inhibitors: full-length luciferase; shares compounds with Mdm2 MdmX PPI; 6,200 tested, 77% active; SaOS-2 full-length luciferase counterscreen, luminescence; inhibition, % at 8 µM;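 active = mean inhibition at 8 µM reaching about 37%, which flags the compound as non-specific, limit read from the data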;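 note: p53-null SaOS-2 cells with luciferase driven by a doxycycline-inducible promoter; compound on cells about two nights before reading with doxycycline added after day one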
# * marks the source's active call; other numbers are inactive results; ? = inconclusive; · = no result shown.
SMILES,Mdm2 MdmX PPI,MPTP inh,SKKanGAS inh,Beta apoptosis,Calb FLC,CSC inhib,Mdm2-MdmX conf,Full FLuc ctr
COc1ccc(CNC(=O)c2ccc(Br)o2)cc1,6,0,3,1,1,9,·,·
COc1cc(S(=O)(=O)Nc2ccccc2)ccc1N=Cc1c(C)[nH]n(-c2ccc(C)cc2)c1=O,67*,·,28,17,-15,9,21,·
CCOc1ccc(/C=N/NC(=O)COc2ccccc2-c2ccccc2)cc1,51*,3,23,3,-21,78*,44*,52*
COc1cccc(O)c1CN1CCC(C(=O)Nc2ccc(-c3cccc(C)c3)cc2)CC1,81*,20,32,·,-7,101*,40*,90*
COc1ccc(CC(=O)OCC(=O)N2CCN(S(=O)(=O)c3ccc(C)cc3C)CC2)cc1,-5,-1,·,-5,·,·,·,·
COc1ccc(C(=O)N[C@H](C(=O)OCC(=O)NC(=O)c2cccn2C)C(C)C)cc1,15,1,-1,-2,-16,-11,·,·
COc1ccc(C(O)C2c3c(cc4c(c3OC)OCO4)CCN2C)c(CO)c1OC (stereo unspecified),·,0,·,·,·,·,·,·
CCN(CC)c1ccc(NC(=O)c2ccc(=O)[nH]c2)cc1S(=O)(=O)Nc1ccccc1OC,50*,-4,-1,16,13,46,56*,54*
Nc1ncnc2c1C(c1ccccc1)c1c(ccc3ccccc13)O2 (stereo unspecified),88*,1,·,0,·,·,53*,63*
CC(C)C[C@@H]1NC(=O)[C@H](Cc2ccccc2)N(C)C(=O)[C@H](C)NC(=O)c2ccccc2NC(=O)[C@H](Cc2ccc(O)cc2)N(C)C1=O,75*,-1,-3,·,-1,-8,57*,71*
CCC(=O)N1CCN(c2ccc(Cl)cc2NC(=O)c2cccc([N+](=O)[O-])c2)CC1,55*,0,6,4,-1,-3,6,·
C[N+](C)(C)CC(=O)N/N=C/c1c2ccccc2cc2ccccc12,12,-2,7,·,3,-19,·,·
CCC(C(=O)Nc1cc(Cl)ccc1OC)c1ccccc1 (stereo unspecified),20,1,0,-1,-9,-1,·,·
Clc1cc(Br)ccc1OCCCNCc1ccccc1,55*,4,9,7,-7,37,11,·
CN(C)S(=O)(=O)c1cccc(NC(=O)COC(=O)c2cccc(S(=O)(=O)N3CCc4ccccc4C3)c2)c1,-4,3,12,-3,-4,1,·,·
COC(=O)c1ccc(/C=C2/SC(=S)N(CCCC(=O)Nc3ccccn3)C2=O)cc1,75*,1,3,-12,7,63,32,·
CC(C)(C)c1ccc(C(=O)N2CCC2(C)C(=O)NCC(F)(F)F)cc1 (stereo unspecified),·,1,·,·,·,·,·,·
CC[n+]1ccc(/C=C/c2c[nH]c3ccccc23)cc1,56*,1,0,73,-17,12,20,·
COc1ccc(Cl)cc1/C=C/c1ccc2cccc(O)c2n1,50*,2,89*,24,11,58,1,·
COc1ccc(N=c2oc3c(OC)cccc3cc2C(=O)NCc2ccco2)c(OC)c1,68*,5,8,29,12,29,-10,·
Nc1[nH]n2c(=O)c3c(nc2c1N=Nc1ccc(Cl)cc1)CCCC3,53*,5,83*,-1,14,41,26,·
COc1ccc([N+](=O)[O-])c(S(=O)(=O)c2ccc(Cl)cc2)n1,97*,7,0,83*,-37,39,95*,52*
COc1ccc(-n2cnnc2SCC(=O)N2CCN(S(=O)(=O)c3ccccc3)CC2)cc1,7,1,-2,-1,0,-5,·,·
COc1ccc(CCC(=O)Nc2ccc(-c3noc(-c4ccc(OC)c(OC)c4)n3)cc2)cc1,11,1,0,·,10,-4,·,·
NC(=O)c1ccc(Cn2c(C(=O)c3cc(Cl)c(N)c(Cl)c3)c3ccccc3[n+]2[O-])cc1,53*,0,·,8,·,47,52*,65*
SMILES,Mdm2 MdmX PPI,MPTP inh,SKKanGAS inh,Beta apoptosis,Calb FLC,CSC inhib,Mdm2-MdmX conf,Full FLuc ctr
COc1ccc2cc(C3CC(c4ccco4)=NN3C(=O)CCC(=O)O)c(Cl)nc2c1 (stereo unspecified),22,2,4,-3,7,5,·,·
c1ccc(COc2cccc(CNCc3cccnc3)c2)cc1,-28,1,8,·,-9,3,·,·
COc1ccc(C)cc1S(=O)(=O)N1CCC(C(=O)NC2CCCC2)CC1,-9,-1,-2,·,-3,-12,·,·
Cc1c(C(=O)NCCCN2CCCCC2)oc2ccc3c(c12)C(O)CC1(CCCCC1)O3 (stereo unspecified),76*,1,0,2,47,27,30,55*
O=C(COc1ccccc1)Nc1ccccc1NS(=O)(=O)c1cccs1,11,9,-14,-7,?,-7,·,·
C=CCC[C@@H](Cc1ccc(F)cc1)C(=O)OC[C@@H](Cc1c[nH]c2ccccc12)NC(=O)[C@@H](CC=C)CC(=O)N(CCO)Cc1ccccc1,93*,0,·,-3,·,?,27,·
CS(=O)(=O)c1ccc(-c2csc(C(O)c3cccc(Cl)c3)n2)cc1 (stereo unspecified),·,1,·,·,·,·,·,·
Cc1cc(C(=O)CN2C(=O)c3ccccc3S2(=O)=O)c(C)n1C(C)C,56*,0,·,-1,·,-6,41*,37*
CC1(C(=O)OCC(=O)NC(=O)c2ccccc2)CC1(Cl)Cl (stereo unspecified),16,0,6,-4,1,11,·,·
CCOC(=O)Cn1c(S(=O)(=O)Cc2cccc(F)c2)nc(-c2ccccc2)c1-c1ccccc1,81*,-2,-1,31,3,29,56*,67*
C=CCNC(=S)N1CCC(C(=O)c2ccc3c(c2)OCCO3)CC1,-17,2,-16,4,7,-3,·,·
Cc1ccc(-n2[nH]c(C)c(/C=N/NC(=O)c3ccc([N+](=O)[O-])cc3)c2=O)c(C)c1,53*,0,17,·,103*,36,9,·
COc1ccc(-c2csc(/C(C#N)=C\c3ccc(OC)c([N+](=O)[O-])c3)n2)cc1,54*,1,-6,8,11,1,16,·
O=C(NCCc1ccccc1)c1ccc2c(c1)OCCO2,84*,-1,-1,3,-23,3,85*,28
